CF NFkB block = inhibitors of cystic fibrosis induced NF-kB; KKLEB NF-kB-GFP reporter, PAF-induced, GFP fluorescence overnight; inhibition, % at 5 µM; hit rate 0.86% among 360,000;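 active means at least 50% inhibition at 5 µM, scaled per plate between neutral and stimulator controls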;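 further: PAF is a Pseudomonas aeruginosa culture filtrate used as stimulus; plate controls were PAF-stimulated DMSO wells for no effect and unstimulated DMSO wells for full effect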
HIF-2a block = HIF-2a inhibition; 786-0 RCC cells HIF-2a reporter, luciferase luminescence, overnight; inhibition, % at 18.8 µM; hit rate 0.72% among 360,000; AID 624352;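 active means inhibition of the luminescence signal of 40% or more relative to plate controls, in a single-dose primary screen at 18.75 µM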
KKLEB cytotox = CF airway cell cytotoxicity counter-screen. AID 602141. hit rate 0.36% among 360,000. activity change (cytotoxicity), % at 5 µM. KKLEB CF airway cells viability, ATPlite luminescence, overnight; active compounds read low; cells stimulated with P. aeruginosa culture filtrate;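 active means corrected activity change at or below -50% at 5 µM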
C8 TRAIL sens = caspase-8 TRAIL sensitization; hit rate 1% among 360,000; inhibition (viability loss, TRAIL sensitization), % at 10 µM; NB7+C8 cells + TRAIL, ATPlite viability luminescence;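 active means compounds causing at least 50% loss of cell viability in the single-dose screen, relative to plate controls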
PPC-1+TRAIL kill = PPC-1 cancer cell killing with TRAIL present; PPC-1 cells + TRAIL, ATPLite viability luminescence; cell killing (% activity), % at 4 µM or 5 µM; hit rate 0.41% among 220,000;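 active means cell killing above 50% in the first pass at 4 µM, then a duplicate retest at 5 µM averaging 50% or more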;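 further: plate controls were cells with TRAIL plus DMSO for no effect and medium-only wells lacking cells for full effect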
hiPSC survival = enhancers of human iPSC single-cell survival; AID 602274; hit rate 0.044% among 360,000; survival enhancement, % at 20 µM; hiPSC single-cell survival, ATPlite luminescence; 100% = ROCK inhibitor wells, 0% = DMSO; in the data active means survival enhancement above about 18%;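 further: cells exposed to compounds for 16 hours before the ATP read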
CF NFkB inh conf = confirmation of cystic fibrosis induced NF-kB inhibitors; shares compounds with CF NFkB block; KKLEB CF airway cells, PAF-induced NF-kB-GFP fluorescence, overnight; inhibition, % at 5 µM; hit rate 64% among 1,300; in the data active means inhibition above about 40%;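 further: stimulus PAF is a Pseudomonas aeruginosa filtrate and not platelet activating factor; plate controls were DMSO wells with stimulus for no effect and unstimulated DMSO wells for full effect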
* = called active by the depositor; nt = no result shown; ! = a repeat was not active. The list is not random: actives were taken first. Their share in the collection is about 2.2%.

SMILES	CF NFkB block	HIF-2a block	KKLEB cytotox	C8 TRAIL sens	PPC-1+TRAIL kill	hiPSC survival	CF NFkB inh conf
Cc1ccc(Cc2c(-c3ccc(F)cc3)nc3c(C)cc(Br)cn23)cc1	59*	-39	-30	7	nt	0	16
Cc1cccc(CCN(CC(=O)NCc2ccc(F)cc2)C(=O)c2csnn2)c1	-9	10	7	2	nt	0	nt
Cc1ccc(CNc2ncnc(N)c2[N+](=O)[O-])cc1	63*	-29	-10	-7	-3	-1	66*
Nc1cc2c(cc1Br)-c1ccccc1C2=NO	50*	-197	10	-3	nt	4	61*
NC(=O)c1sc2nccc(Nc3ccccc3)c2c1N	73*	-15	4	-5	0	4	73*
O=C(Nc1ccccc1N1CCOCC1)c1cc(-c2ccco2)nc2ccccc12	75*	-7	-13	13	32	7	87*
COc1ccccc1CCC(=O)N(C)CC(=O)Nc1ccc(F)cc1	8	18	2	-10	nt	0	nt
O=C(O)C1=C(OCc2ccc(F)c(F)c2)C(=O)NCC1	-7	3	3	-4	17	0	nt
O=C(Nc1cccc(-c2ccc(N3CCOCC3)nn2)c1)c1ccc(Cl)cc1	11	-191	-3	19	nt	0	nt
COC(=O)C1C2CC3c4[nH]c5cc(OC)ccc5c4CCN3CC2CC(OC(=O)CC(C)=O)C1OC (configuration not stated)	-9	5	-2	-10	nt	-1	nt
CC(C)(C)c1ccc(C(=O)O/N=C(\N)Cc2cccs2)cc1	61*	-63	-21	94*	nt	-2	18
COc1ccc2c(c1)-c1c(ssc1=S)C(C)(C)N2C(=O)CSC1=NCCS1	21	21	3	11	14	-4	nt
CC[C@@]1(c2cccc(C)c2)C(=O)N(C(=O)OC)N1C(=O)OC	54*	19	-25	7	nt	-2	22
c1ccc(C(CN2CCOCC2)c2ccccc2)cc1	0	9	-7	11	38	0	nt
Oc1ccc(Nc2ncnc3scc(-c4ccccc4)c23)cc1	61*	24	-16	6	14	6	78*
COc1cc(C(=O)NC(=S)NNC(=O)c2ccc3c(c2)OCO3)cc(OC)c1OC	-3	13	7	8	13	-1	nt
Nc1nccc(-c2ccc(-n3cnc4ccccc43)cc2)n1	77*	-140	-9	0	-1	0	80*
Cc1[nH]c2ccccc2c1/C=C/c1nc2ccccc2c(=O)[nH]1	10	-280	-3	5	12	0	nt
COc1ccccc1C(=O)N/C(=C\c1cn(S(=O)(=O)N(C)C)c2ccccc12)C(=O)NCCN1CCOCC1	16	2	-1	-33	nt	0	nt
Cc1cc(N2C(=O)C(O)=C(C(=O)c3ccc(C)o3)C2c2cccc(Oc3ccccc3)c2)no1 (configuration not stated)	51*	4	6	4	nt	0	64*
CCOc1ccc(CCNC(=O)COC(=O)c2cc(=O)[nH]c3ccccc23)cc1OCC	-13	1	12	-18	nt	0	nt
O=C(Nc1cccc(Cl)c1)Nc1csc([N+](=O)[O-])c1	54*	-173	-48	24	15	0	63*
Cc1ccccc1N1C(N)=NC(N)=NC1(C)C	nt	nt	nt	nt	15	nt	nt
CCCC(=O)O[C@]1(C(=O)CCl)[C@@H](C)C[C@H]2[C@@H]3CCC4=CC(=O)C=C[C@]4(C)[C@@]3(F)C(=O)C[C@@]21C	91*	31	-3	21	11	-2	2
COc1cc(OC)cc(-c2noc([C@@H]3O[C@H](CO)[C@H](O)[C@H](O)[C@H]3O)n2)c1	-12	9	12	6	nt	-1	nt
SMILES	CF NFkB block	HIF-2a block	KKLEB cytotox	C8 TRAIL sens	PPC-1+TRAIL kill	hiPSC survival	CF NFkB inh conf
O=C(O)c1ccccc1NCc1cccs1	19	29	-2	-9	nt	2	nt
COc1ccc2c(c1OC)C(=O)N1c3ccccc3C(=O)N(c3ccccc3)C21 (configuration not stated)	68*	-10	-4	20	20	0	97*
O=C(NCc1ccccc1)C1CCCN(C(=O)NCc2ccccc2)C1 (configuration not stated)	-8	-22	4	-14	nt	0	nt
Cc1ccccc1NC(=O)Cc1nc(COC(=O)CSc2ccc(F)cc2)cs1	-23	9	-11	1	nt	0	nt
CC12CCC(C(=O)N3CCCCC3)([C@H](Br)C1=O)C2(C)C (some centres not stated)	2	13	6	-8	1	1	nt
Cn1c(CNC(=O)c2ccco2)nnc1SCC(=O)Nc1ccc(Cl)cc1	3	-4	-10	-4	nt	0	nt
CC(OC(=O)c1ccc2c(=O)n3c(nc2c1)CCC3)C(N)=O (configuration not stated)	-5	-4	-2	0	19	-1	nt
Cc1ccc(C(=O)Nc2cccc(C(F)(F)F)c2)cc1NC(=O)c1nccnc1N	59*!	12	-44	54*!	-8	2	78*
O=C(O)/C=C/S(=O)(=O)c1ccc2ccccc2c1	6	10	-4	10	-5	0	nt
COc1ccc(NC(=O)C(Cl)=C(Cl)Cl)cn1	-2	-10	3	3	6	-1	nt
COc1ccc(NS(=O)(=O)c2ccc3c(c2)NC(=O)CC(=O)N3)cc1OC	3	11	24	10	nt	0	nt
Cc1ccc(S(=O)(=O)n2c(N)nc3ccccc32)cc1	26	19	-4	1	nt	1	nt
CNc1ccc2ncc(-c3ccc(OC)c(OC)c3)n2n1	76*	17	-19	-7	nt	1	104*
Cc1ccc(C(=O)c2cncc(Br)c2)cc1	50*	-66	-8	10	25	-2	62*
Cc1cc(Br)cn2c(Cc3ccsc3)c(-c3ccco3)nc12	60*	15	-18	-10	nt	2	-3
Cc1cccc(N2CCN(C(=O)c3ccc(S(=O)(=O)N(C)c4ccccc4)cc3)CC2)c1C	54*	11	-31	13	nt	-3	44*
O=C(CCC(=O)N1CCOc2ccccc21)Nc1ccccc1Cl	-14	3	25	-17	nt	-1	nt
Cc1ccccc1C(=O)N1CCN(c2ccc(NC(=O)c3cccc(OC(C)C)c3)cc2)CC1	53*	18	-11	29	nt	0	53*
CCC1Nc2ncnc(N3CCCCC3)c2N(Cc2ccc(C)cc2)C1=O (configuration not stated)	71*!	19	-10	-11	nt	-1	17

Assay outcomes (PubChem BioAssay)
